Screens: PubChem BioAssay, National Center for Advancing Translational Sciences (NCATS)
Pf growth 48h – inhibits P. falciparum growth in the first generation, 48 h; Potency, µM (top dose mostly 28.7 µM), for the others: top-dose activity change, negative = inhibition, actives largely listed as inhibitors; P. falciparum luciferase growth in erythrocytes, 48 h; AID 504832; 310,000 tested, 5.9% active; note: potency is the fitted concentration of half-maximal effect
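Erythrocytes infected with P. falciparum carrying an integrated firefly luciferase reporter (2% hematocrit, 0.1% parasitemia final) were exposed to compounds in RPMI 1640 with 0.5% Albumax at 37 C, 5% CO2. Growth inhibition was scored as reduced luminescence.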
MARV entry inh – blocks Marburg virus binding to or entry into cells; Marburg virus pseudotyped entry inhibition, cell reporter; Potency, µM (series often up to 37.8 µM), for the others: top-dose activity change, negative = inhibition, hits mostly inhibitors; 300,000 tested, 1.8% active; AID 540276; calls by dose curve; tested in HEK293 cells; note: potency is the fitted concentration of half-maximal effect
LASV entry inh – blocks Lassa virus binding to or entry into cells; Potency, µM (series often up to 37.9 µM), for inactives: at the highest dose activity change, negative = inhibition, hits mostly inhibitors; 300,000 tested, 1.2% active; Lassa virus pseudotype entry inhibition, cell reporter; calls by dose curve; tested in HEK293 cells; note: potency is the fitted concentration of half-maximal effect; nearly all actives have a fitted effect of over 50% in size
Pf growth 96h – inhibits malaria parasite growth, 96 h; Potency, µM (top dose mostly 28.7 µM), inactives show at the highest dose activity change, negative = inhibition, actives largely listed as inhibitors; 320,000 tested, 6.9% active; P. falciparum luciferase reporter growth, 96 h; note: potency is the fitted concentration of half-maximal effect
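Parasite growth measured via integrated firefly luciferase reporter in P. falciparum. Infected erythrocytes at 2% hematocrit, 0.05% parasitemia final were treated 96 hours at 37 C under 5% CO2, and luminescence was read.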
HCV inh – inhibitors of hepatitis C virus infection; Huh7.5.1 HCVcc-Cre infection, luciferase reporter, 44 h; Potency, µM (titrated, usually from 41.8 µM), without a hit: top-dose activity change, negative = inhibition, hits mostly inhibitors; 340,000 tested, 3.4% active; note: potency is the fitted concentration of half-maximal effect
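Seed cells (1,000/well) for 4 h; treat with compound and infect with HCVcc-Cre, moi about 0.5. Incubate 44 h, then detect luciferase activity.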
HCMV inh – blocks human cytomegalovirus replication. activity change, negative = inhibition, % at 57.5 µM. 410,000 tested, 4.5% active. HFF cells, HCMV-luciferase reporter, 72 h; stronger effect = lower value. AID 1259415; in the data active = activity change below about -60%; inconclusive = no clear call, values can overlap the other calls; inactive = above about -39%
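Screen run at 2 compound doses on HFFs infected with reporter HCMV, MOI 1 PFU/cell. Luciferase activity from cell lysates at 72 h post infection gave inhibition relative to buffer-only and Salinomycin wells.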
* marks the source's active call; other numbers are inactive results; ? = inconclusive; . = no result shown; [ ] = dose if it differs, or a comment. Shown are actives, neighbours in structure and some others; about 14% of the full set was active somewhere. Unless noted, calls come from the whole dose curve; as a rule, active = well fitted inhibition curve with a large enough effect; inconclusive = small, poorly fitted or top-dose-only effect, or another doubt; inactive = no such curve, though single readings can be large or run the other way. % is set by controls: 0 for no effect and ±100 for the full control effect.

SMILES	Pf growth 48h	MARV entry inh	LASV entry inh	Pf growth 96h	HCV inh	HCMV inh
CC1=CC(C)(C)Nc2ccc(OS(=O)(=O)c3ccc(C)cc3)cc21	?	-16.8%	-13.7%	?	?	-36.6
CCOC(=O)N1CCN(S(=O)(=O)c2ccc(C(=O)Nc3nnc(CC)o3)cc2)CC1	?	3.4%	?	0.0%	21.4%	14.1
Cc1cc(C)n2nc(C(=O)NC(c3ccccc3)c3ccccc3)nc2n1	-0.2%	?	?	10.2%	?	-74.1*
COc1ccc(OC)c(S(=O)(=O)NCCc2sc(C)nc2C)c1	.	.	-5.1%[46.1 µM]	.	.	11.0
COc1ccc(/C=C2\C(=O)NC(=S)N2C(=O)c2ccc(C)cc2)cc1	35.0%	?	15.3%	7.38µM*	7.8%	66.7
Cc1ccc(S(=O)(=O)Nc2cc(C(F)(F)F)ccc2N2CCOCC2)cc1	?	-42.4%	9.5%	13.1µM*	0.0%	-25.2
O=C1NC[C@H](CCCCN2C[C@H](Cc3ccccc3)N(CC3CCCCC3)C(=O)C2=O)N(CCc2ccccc2)C1=O	.	.	.	.	.	-6.6
O=C(C1CC1)N(CCc1ccccc1)Cc1nc2ccccc2c(=O)[nH]1	-25.2%	3.9%	-27.7%	14.7µM*	7.3%	-9.0
CC(=O)c1ccc(NC(=O)COc2ccccc2-c2nc(C(C)C)no2)cc1	.	9.1%[46.1 µM]	-4.2%[46.1 µM]	.	.	10.7
Cc1ccc(Cn2c(CNS(=O)(=O)c3ccc(C(C)(C)C)cc3)nc3cccnc32)cc1	.	.	?	.	.	-13.8
Cc1sc2nc(CN(Cc3cccs3)C(=O)NC3CCCCC3)[nH]c(=O)c2c1C	?	?	?	-3.9%	11.2µM*	-25.5
Cc1noc(C)c1C(=O)Nc1cc(Cl)ccc1N1CCOCC1	-20.9%	.	.	?	10µM*	-9.1
Cc1ccc(S(=O)(=O)Nc2ccc3c(c2)C(=O)N([C@H](C)CO)C[C@H](C)[C@@H](CN(C)C(=O)Nc2ccc(C(F)(F)F)cc2)O3)cc1	.	.	.	.	12.6µM*	10.5
CSc1nnc(NC(=O)c2nc(S(=O)(=O)Cc3cccc(C)c3)ncc2Cl)s1	-31.6%	?	?	?	12.6µM*	-102.6*
CCC(C)(C)n1nnnc1C(c1cc2cccc(C)c2[nH]c1=O)N1CCN(C(=O)c2ccco2)CC1 (stereo not drawn)	1.17µM*	0.1%	3.3%	58.4%	-9.8%	-12.0
COC(=O)Nc1ccc(C)cc1NC(=O)OC	12.5%	11.9%	?	.	2.6%	18.6
Cc1cc(N2CCOCC2)ccc1/C=C1\NC(=O)N(Cc2ccccc2F)C1=O	-8.9%	2.5%	?	-0.8%	3.98µM*	-5.3
CCCCOc1ccc(CN2CCCCC2)cc1	18.0%	?	11.1%	-17.9%	17.5%	-11.6
CCCC12C(=O)C(C)(C(c3ccccc3)=C1c1ccccc1)C1C(=O)N(c3ccc(C)cc3)C(=O)C12 (stereo not drawn)	2.62µM*	?	?	3.29µM*	4.47µM*	-86.6*
O=C(CCCN1C(=O)c2cccnc2Oc2ccc(Cl)cc21)N1CCCCC1	?	.	.	13.1µM*	0.0%	19.9
COc1ccc(NS(=O)(=O)c2ccc(C)c(C(=O)NCc3ccccc3CN3CCCC3)c2)cc1	.	.	.	.	.	3.6
Cn1c(CCN2CCOCC2)nc2cc(NC(=O)COc3ccc([N+](=O)[O-])cc3)ccc21	-6.8%	.	.	?	-4.0%	-29.9
COC(=O)N/N=C(C)\C=C\c1ccco1	12.4%	8.6%	16.3%	?	-3.6%	-0.3
CCOc1ccc2oc(C(=O)N(C)CCc3ccc(OC)c(OC)c3)c(C)c2c1	?	.	.	?	?	9.0
O=C(CSc1nc2ccccc2c(=O)n1Cc1ccco1)Nc1cccc(O)c1	10.8%	-13.5%[46.1 µM]	25.7%	13.1µM*	?	12.5
SMILES	Pf growth 48h	MARV entry inh	LASV entry inh	Pf growth 96h	HCV inh	HCMV inh
O=C1NC[C@@H](CCCCN2C[C@H](Cc3ccccc3)N(CCc3ccccc3)C(=O)C2=O)N(CCc2ccccc2)C1=O	.	.	.	.	.	-2.9
CSc1nc2ccc(Cl)cc2[nH]1	32.0%	-3.9%	20.1%	0.5%	?	-32.5
COc1ccc(C(=O)N2c3ccc(C)cc3C(C)(c3ccccc3)CC2(C)C)cc1 (stereo not drawn)	.	.	-9.4%[46.1 µM]	.	.	-71.2*
COc1ccc(CCNC(=O)C2CC2)cc1	.	1.1%[46.1 µM]	21.2%	.	6.8%	-17.4
Oc1ccc(/C=C/c2ccnc3ccccc23)cc1	?	?	?	-102.8%	8.91µM*	-60.9*
OCCCc1nc2n(n1)C(c1cccs1)C=C(c1ccccc1)N2 (stereo not drawn)	.	7.4%	.	2.5%	.	.
CON=C1C=C(C)C(=O)C(C)=C1C	.	7.1%	24.7%	.	25.0%	7.3
CCc1ccc(NC(=O)CSc2nc3ccccc3c(=O)n2CCCC(=O)N2CCCC2)cc1	.	9.2µM*	25.9µM*	-25.4%	?	-66.0*
O=C(CCc1c[nH]c2ccccc12)Nc1ncccc1O	54.1%	6.1%[46.1 µM]	16.0%[46.1 µM]	34.9%	7.6%	-6.2
O=C(NCC1CCCO1)c1ccc(/C=N/O)nc1 (stereo not drawn)	0.2%	?	-3.6%	14.7µM*	4.7%	-3.9
Cc1nc(-c2ccc(F)cc2)c(CC(=O)N2CCN(S(=O)(=O)c3ccccc3Br)CC2)s1	?	?	-15.3%	8.28µM*	.	-4.1
C[n+]1cn(/N=C/c2ccccc2)c2ccccc21	?	7.6%	0.6%	13.1µM*	-1.0%	45.3
Cc1ccc2c(CN3CCN(c4ccccc4F)CC3)cc(=O)oc2c1	.	.	9.3%[46.1 µM]	.	.	18.3
Cc1ccc(S(=O)c2ccc([N+](=O)[O-])c3nonc23)cc1 (stereo not drawn)	.	.	.	.	.	-95.0*
COc1cccc(C(O)c2nc(-c3ccc(F)cc3OC)cs2)c1 (stereo not drawn)	.	.	.	.	.	17.2
CC(C)(C)c1ccc(C(=O)Nc2ccc(Oc3cccnc3)nc2)cc1	?	9.1%	?	?	2.82µM*	-65.6*
O=C(CN1CCC(C(=O)c2ccc(F)cc2)CC1)Nc1ccccc1	?	6.8%	-21.1%[14.3 µM]	?	.	?
O=C(NCc1ccc2c(c1)OCO2)C1CCN(S(=O)(=O)N2CCCCC2)CC1	11.1%	0.2%	-2.1%	15.0%	26.9%	102.0
C=CCc1cccc(CNc2c(C)n(C)n(-c3ccccc3)c2=O)c1O	10.4µM*	4.2%	14.7%	66.4%	31.6µM*	-8.1
C=CCOc1ccc(CN(C)CC(O)COc2ccc(CCC(C)=O)cc2)cc1 (stereo not drawn)	?	-25.2%[46.1 µM]	?	?	?	-12.6
CCN(CC)CCC(=O)Nc1ccc2c(c1)N(C(=O)CN(CC)CC)c1ccccc1CC2	10.4µM*	6.31µM*	?	?	?	-9.6
